SMN2 splice enh: increases expression of the SMN2 splice variant; AID 1458; HEK293 SMN2-luciferase splicing reporter, luminescence, 30-36 h; Potency, µM (titrated, usually from 46.1 µM), actives largely listed as activators; 210,000 tested, 2.8% active; also: nearly all actives have a fitted effect of over 55% in size
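HEK293 cells carry an SMN2 […]–luciferase reporter in which exon 7 inclusion puts luciferase in frame. Cells were plated 10-12 h before compound addition, then incubated 30-36 h at 37C. ONE-Glo luminescence was read; sodium butyrate at 4.5 mM final served as control.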
FLuc modulator: firefly luciferase modulation, counter-screen for miR-21 project; purified FLuc, Km substrates, luminescence inhibition; P08659; Potency, µM (series often up to 57.5 µM), actives largely listed as inhibitors; AID 588342; 360,000 tested, 6.9% active; also: nearly all actives have a fitted effect of over 55% in size
Target sequence (P08659 whole entry, looked up): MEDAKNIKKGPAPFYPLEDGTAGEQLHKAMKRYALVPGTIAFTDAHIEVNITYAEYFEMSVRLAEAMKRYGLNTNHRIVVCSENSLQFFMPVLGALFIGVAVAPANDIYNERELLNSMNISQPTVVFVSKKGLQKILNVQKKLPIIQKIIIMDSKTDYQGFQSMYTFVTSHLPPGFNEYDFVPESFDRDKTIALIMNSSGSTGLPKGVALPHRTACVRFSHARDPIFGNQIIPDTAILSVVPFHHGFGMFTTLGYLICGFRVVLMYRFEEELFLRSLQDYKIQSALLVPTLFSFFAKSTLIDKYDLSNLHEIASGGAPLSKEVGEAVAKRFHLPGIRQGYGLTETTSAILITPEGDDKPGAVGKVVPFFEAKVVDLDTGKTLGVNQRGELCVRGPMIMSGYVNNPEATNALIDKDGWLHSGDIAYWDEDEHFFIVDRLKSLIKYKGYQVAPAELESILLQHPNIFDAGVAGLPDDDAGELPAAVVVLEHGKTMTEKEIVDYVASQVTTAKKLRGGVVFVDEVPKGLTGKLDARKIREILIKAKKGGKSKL
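Biochemical qHTS of compounds, final roughly 60 µM downward over six points, against 10 nM purified firefly luciferase using Km concentrations of substrates (10 uM D-luciferin, 10 uM ATP) in Tris acetate pH 7.5 buffer; luminescence output.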
Rab9 prom act: activates the Rab9 promoter. Huh7 Rab9 promoter-luciferase reporter, luminescence, 24 h. Potency, µM (doses to about 9.22 µM), usual class: activators. 320,000 tested, 2.8% active; also: nearly all actives have a fitted effect of over 60% in size
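Stable Rab9-luc Huh7, 1500 cells/well, 2 h settle; cmpd in DMSO, 24 h, 37 °C/5% CO2; luciferase reagent 10 min RT; luminescence.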
NPC1 prom act: activators of NPC1 promoter. Huh7 NPC1 promoter luciferase reporter, 24 h. Potency, µM (highest dose often 9.22 µM), most hits filed as activators. 320,000 tested, 2.4% active; also: nearly all actives have a fitted effect of over 60% in size
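Huh7 reporter cells (NPC1 promoter driving luciferase) are dosed with compound for 24 h at 37 °C, 5% CO2; luciferase detection reagent is then added and luminescence measured after 10 min at ambient temperature.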
ELG1 genotoxic: genotoxicity induction in ELG1-luciferase HEK293T cells; HEK293T ELG1-luciferase reporter, luminescence, 16 h; Potency, µM (highest dose often 46 µM), hits mostly activators; 330,000 tested, 1.3% active; also: nearly all actives have a fitted effect of over 60% in size
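Quantitative HTS format in 1536-well plates. HEK293T ELG1-luciferase reporter cells receive test compound and are incubated 16 hr at 37 °C, 5% CO2; ONE-Glo added, 30 min room temperature, then luminescence read.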
Hits are given with their value; n = inactive; u = inconclusive; x = no result given; ! = not active in a repeat; [ ] = dose if it differs, or a comment. A selection: hits, their analogues and other compounds. The true share with any hit is near 7.5%. Calls follow the shape of the dose curve; as a rule, active = well fitted curve in the direction sought with a large enough effect; inconclusive = small, poorly fitted or top-dose-only effect, or another doubt; inactive = no such curve, though single readings can be large; an effect the other way counts as inactive or inconclusive.

SMILES	SMN2 splice enh	FLuc modulator	Rab9 prom act	NPC1 prom act	ELG1 genotoxic
COc1ccc(-c2cc(C(=O)NCCc3ccccc3)c3cc(C(C)C)ccc3n2)cc1	x	n	x	x	x
Cc1ccc2oc(-c3ccc(NC(=O)CC(C)C)cc3)nc2c1	u	0.757µM	u	0.282µM	2.31µM
COc1cc(OC)c(NC(=O)n2ncc3cc(Cl)ccc32)cc1Cl	x	n	x	x	x
CCc1cccc(NC(=O)c2cc3c(=O)n(Cc4ccc(OC)cc4)ccc3nc2C)c1	x	n	x	x	x
CCOc1ccc(S(=O)(=O)NCCC(=O)OCC(=O)NC(=O)c2cccn2C)cc1	x	x	x	x	n
O/N=C(/CCc1ccccc1)c1ccc2c(c1)OCCO2	16µM	13µM	2.8µM	4µM	21µM
COc1ccc(CCNC(=O)CCSCc2ccccc2Cl)cc1OC	x	n	x	x	x
Clc1ccc(OCCn2cnc3ccccc32)c(Cl)c1	n	27µM	u	u	u
CC(C)Cc1nn2c(=O)cc(COC(=O)c3cccc(NC(=O)c4cccs4)c3)nc2s1	x	n	x	x	x
CCCCNC(=O)C1=CC(c2ccc3c(c2)OCO3)=NS(=O)(=O)N1C	x	n	x	x	x
N#C/C(=C\c1ccc[nH]1)S(=O)(=O)c1ccccc1	n	n	n	n	n
O=C(CCCl)N1CCN(c2nc(-c3ccccc3)cs2)CC1	x	15.1µM	u	u	n
O=C(Nc1cccc2ccccc12)c1ccc(F)cc1	x	u	n	n	n[9.26 µM]
Cc1cc(C(=O)COC(=O)c2n[nH]c3ccccc23)c(C)n1CC1CCCO1 (centres undefined)	n	u	0.316µM	0.355µM	u
CC(C)(C)n1ncc2c(=O)n(CC(=O)NCc3ccccc3)cnc21	2.8µM	4.8µM	u	0.45µM	u
CCc1occc(=O)c1Oc1cc(NN2CCCCC2)c([N+](=O)[O-])cc1[N+](=O)[O-]	x	n	n	n	n
Cc1ccc(NC2=Nc3ccccc3CC2)cc1	n	1.9µM	0.4µM	0.4µM	0.73µM
CC(C)c1ccc(OCC(=O)Nc2c(Cl)ccc3nsnc23)cc1	n	n	x	x	x
O=C(Nc1ccc(NC(=O)c2ccccn2)cc1)C(=O)Nc1ccc2c(c1)OCCO2	u	n	n	n	n
CCC(=O)Nc1cccc(C(=O)/C=C/c2ccccc2)c1	n	11µM	n	n	u
COc1ccc(NC(=O)c2ccc(-c3ccc(OC)cc3)s2)cc1	10µM	n	n	n	n
NS(=O)(=O)c1cccc(NC(=O)/C=C/c2cccs2)c1	u	7.6µM	u	u	n
COC(=O)c1ccccc1NC(=O)COc1ccc2c(c1)OCO2	x	n	u	n	n
CCOc1ccc(NC(=O)c2cc3ccccc3cc2O)cc1	x	0.76µM	2.8µM	u	u
COc1ccc(/C=N/NC2=NCCCCC2)c(OC)c1	u	17µM	n	n	n
SMILES	SMN2 splice enh	FLuc modulator	Rab9 prom act	NPC1 prom act	ELG1 genotoxic
Cc1ccsc1C(=O)N1CCCC(CCC(=O)N2CCN(c3ccccn3)CC2)C1 (centres undefined)	x	n	n	n	n
COc1ccc2c(c1)O[C@H](c1ccc3c(c1)OCO3)[C@@H](OC(=O)Nc1ccc(C)c(Br)c1)C2=O	n	x	x	x	x
Cc1ccc(CSc2nc3cccnc3n2Cc2nc(-c3ccccc3F)oc2C)cc1	x	5.4µM	x	x	x
O=C(NCC(c1cccnc1)N1CCc2ccccc2C1)C(=O)Nc1ccccc1 (centres undefined)	x	n	x	x	x
COc1ccc(C(=O)/C=C2/c3ccccc3CC(C)(C)N2C)cc1	n	5.4µM	n	n	n
CC(=O)Nc1ccc(NC(=O)c2cc(-n3cnnc3)ccc2Cl)cc1	n	n	n	n	n
CN(C)S(=O)(=O)c1ccc(C(=O)NCC(=O)N/N=C/c2ccccc2Cl)cc1	n	n	n	n	n
COCCn1c(SCC(=O)Nc2ccc(F)c(Cl)c2)nc2c(oc3ccccc32)c1=O	n	n	x	x	x
CCOc1ccc2nc(NC(=O)Cn3[nH]c(=O)c4ccccc4c3=O)sc2c1	x	15µM	u	u	u
Cc1ccnc(N2C(=O)c3ccccc3C2Nc2cccc(C)c2C)c1 (centres undefined)	n	n	n	n	n
CNC1=C(Br)C(=O)c2ccncc2C1=O	n	x	x	x	x
COc1ccc(C(=O)Nc2nc(-c3cccs3)cs2)cc1	n	6.7µM	x	x	x
CCOC(=O)C1=CN(Cc2ccco2)S(=O)(=O)N(C)C1CC (centres undefined)	x	x	x	x	n
COc1ccc(-c2nc3scc(CCNS(=O)(=O)c4ccc(F)cc4F)n3n2)cc1OC	x	n	x	x	x
COc1ccc(NC(=O)c2cc3c(s2)-c2c(C)cccc2OC3)cc1Cl	n	n	x	x	x
COc1ccc(NC(=O)C=C(C)C)cc1Cl	11µM	12µM	x	x	x
COc1ccc(OC)c2sc(N(Cc3cccnc3)C(=O)c3ccco3)nc12	x	n	x	x	x
O=C(CNS(=O)(=O)c1cccc(Cl)c1)Nc1ccc(-c2nc3ccccc3s2)cc1	4.47µM	15.1µM	1.58µM	u	8.2µM
O=C(O)c1ccccc1/C=N/NC(=O)c1cc(-c2ccco2)nc2ccccc12	x	0.95µM	n	n	n
COc1cccc(COc2cc3ccccc3nc2C)c1	n	19µM	n	n	n
Cc1ccc(-c2ccc(C(=O)O)c(C)n2)cc1	u	n	n	n	n
Cc1ccccc1/C=N/Nc1nc2ccccc2[nH]1	x	11µM	3.5µM	u	n
COc1ccc(-c2cc(=O)c3c(O)c(OC)c(OC)c(OC)c3o2)cc1OC	n	x	x	x	x
O=[N+]([O-])c1ccc(-c2csc(N3CCCCCC3)n2)cc1	x	12µM	u	u	n
CN(C)c1ccc(NC(=O)c2ccc(Cn3cc([N+](=O)[O-])cn3)cc2)cc1	n	12µM	n	n	n
SMILES	SMN2 splice enh	FLuc modulator	Rab9 prom act	NPC1 prom act	ELG1 genotoxic
O=C(/C=C/c1ccco1)Nc1ccccn1	8.91µM	6.75µM	u	u	8.2µM
CCOC(=O)c1c(C)n(S(=O)(=O)c2ccc(C)cc2)c2ccc(NS(=O)(=O)c3ccc(C)cc3)cc12	n	n	x	x	x
O=C(O)c1ccc(C(=O)O)c(C(=O)c2ccc(NC(=O)c3ccccc3)cc2)c1	x	19µM	n	n	n
Cc1ccc(OCc2cc(C(=O)N3CCN(C)C[C@@H]3c3ccccc3)no2)cc1C	x	21µM	2.5µM	2.8µM	u
Cn1nnc2c(N3CCCCC3)ncnc21	x	n	x	x	x
Cc1cccnc1NC(=O)CN1C(=O)NC(C)(c2ccc3ccccc3c2)C1=O (centres undefined)	x	n	n	n	n
COc1ccc(OC)c(S(=O)(=O)N2CCC(C(=O)NCc3ccncc3)CC2)c1	x	n	n	n	n
C=CCn1c(-c2ccc(OC)cc2)nc2nc3ccccc3nc21	10µM	u	n	n	n
OC[C@H]1O[C@@H](Oc2cc(O)cc(/C=C/c3ccc(O)cc3)c2)[C@H](O)[C@@H](O)[C@@H]1O	x	19µM	n	n	x
Cc1cc(C)c(S(=O)(=O)NCc2cccnc2)c(C)c1	x	n	n	n	n
O=C(COc1ccccc1Br)NCc1ccco1	n	u	n	n	n
COc1ccc(N(S(=O)(=O)c2ccccc2)S(=O)(=O)c2ccccc2)c(N)c1	x	n	n	n	n
CC(C)Oc1cccc(-c2cc(C(=O)NN3CCOCC3)c3ccccc3n2)c1	x	13µM	n[1.84 µM]	n	n
